PubChem BioAssay (EPA / NIEHS)
Calls of active or inactive are those of the source. How the source made its calls: active means hit-call score of the fitted dose curve at least 0.9, where 1 is the maximum; inactive means score below 0.9.

How the values were obtained:
Details in all cases: mRNA level, 48 h; actives raise or lower the signal
[1] = read-out: Glutamate-cysteine ligase catalytic (GCLC), GCLC (gene 2729); test: LTEA_HepaRG_GCLC: Life Technologies and Expression Analysis (LTEA) Assay for Glutamate-cysteine ligase catalytic (GCLC) using HepaRG (AID 2283498)
Outline: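 Read-out is GCLC transcript level by Fluidigm-based TaqMan qRT-PCR, normalized to three housekeeping genes and fitted in both directions relative to 0.5% DMSO. Human HepaRG cells received chemicals for 48 h, up to 100 uM.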

[2] = read-out: growth arrest and DNA damage 45 (GADD45G), GADD45G (gene 10912); test: LTEA_HepaRG_GADD45G: Life Technologies and Expression Analysis (LTEA) Assay for growth arrest and DNA damage 45 (GADD45G) using HepaRG (AID 2283499)
Outline: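 Concentration-response in HepaRG: 48 h dosing, 0.5% DMSO, highest level 100 uM. GADD45G expression by qRT-PCR, normalised to endogenous controls; bidirectional fit to DMSO.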

[3] = read-out: Glutamate-cysteine ligase regulatory (GCLM), GCLM (gene 2730); test: LTEA_HepaRG_GCLM: Life Technologies and Expression Analysis (LTEA) Assay for Glutamate-cysteine ligase regulatory (GCLM) using HepaRG (AID 2283500)
Outline: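 Human liver HepaRG cultures receive test chemicals for 48 hours at up to 100 uM in 0.5% DMSO. GCLM expression is measured by qRT-PCR and analysed for increases or decreases against vehicle.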

[4] = read-out: Glutathione S-transferase M3 (GSTM3), GSTM3 (gene 2947); test: LTEA_HepaRG_GSTM3: Life Technologies and Expression Analysis (LTEA) Assay for Glutathione S-transferase M3 (GSTM3) using HepaRG (AID 2283501)
Outline: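 Expression of GSTM3 is determined by qRT-PCR in human liver HepaRG cells treated 48 h with an 8-point half-log range from 100 uM in 0.5% DMSO.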

[5] = read-out: Heat shock 70 kDa protein 1 (HSPA1A), gene 3303; test: LTEA_HepaRG_HSPA1A: Life Technologies and Expression Analysis (LTEA) Assay for Heat shock 70 kDa protein 1 (HSPA1A) using HepaRG (AID 2283502)
Outline: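 HSPA1A induction in human HepaRG liver cells is measured after 48 h of chemical treatment (100 uM maximum, 0.5% DMSO vehicle). Expression comes from qRT-PCR normalized to endogenous controls.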

[6] = read-out: Hypoxia-inducible factor 1-alpha (Homo sapiens) (UniProt Q16665); test: LTEA_HepaRG_HIF1A: Life Technologies and Expression Analysis (LTEA) Assay for Hypoxia-inducible factor 1 (HIF1A) Trancription factor using HepaRG (AID 2283503);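 further: HIF1A transcript by TaqMan qRT-PCR normalized to ACTB GAPDH and POLR2A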
Outline: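 HepaRG, 48 h exposure, 8-pt half-log series from 100 uM, 0.5% DMSO vehicle, duplicates. Readout: HIF1A transcript by qRT-PCR (Fluidigm array), housekeeping-normalised. Bidirectional curve fit vs DMSO baseline.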

[7] = read-out: 3-Hydroxy-3-Methylglutaryl-CoA Synthase 2 (HMGCS2), HMGCS2 (gene 3158); test: LTEA_HepaRG_HMGCS2: Life Technologies and Expression Analysis (LTEA) Assay for 3-Hydroxy-3-Methylglutaryl-CoA Synthase 2 (HMGCS2) using HepaRG (AID 2283504)
Outline: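 This steatosis marker was read as HMGCS2 mRNA change in HepaRG cells treated 48 h with up to 100 uM chemical. Normalisation used housekeeping genes; activity in either direction was fitted relative to 0.5% DMSO vehicle.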

[8] = read-out: HGF (gene 3082); test: LTEA_HepaRG_HGF: Life Technologies and Expression Analysis (LTEA) Assay for Hepatocyte Growth Facto (HGF) using HepaRG (AID 2283505)
Outline: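 Using HepaRG monolayers kept in 0.5% DMSO, chemicals were tested in duplicate over eight half-log concentrations from 100 uM for 48 h. Endpoint: HGF mRNA change relative to DMSO, normalized to ACTB/GAPDH/POLR2A.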

[9] = read-out: Insulin Like Growth Factor 1 (IGF1), IGF1 (gene 3479); test: LTEA_HepaRG_IGF1: Life Technologies and Expression Analysis (LTEA) Assay for Insulin Like Growth Factor 1 (IGF1) using HepaRG (AID 2283506)
Outline: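 Using human HepaRG liver cells, IGF1 transcript induction or suppression is measured 48 h after dosing across eight concentrations capped at 100 uM. Values derive from bidirectional concentration-response fitting with DMSO as baseline.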

[10] = read-out: Intercellular Adhesion Molecule 1 (ICAM1), ICAM1 (gene 3383); test: LTEA_HepaRG_ICAM1: Life Technologies and Expression Analysis (LTEA) Assay for Intercellular Adhesion Molecule 1 (ICAM1) using HepaRG (AID 2283507)
Outline: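 Using the human liver line HepaRG, compounds are tested in duplicate over 48 h at concentrations up to 100 uM. Expression is determined by TaqMan qRT-PCR, normalized to endogenous controls, and analysed relative to 0.5% DMSO vehicle.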

[11] = read-out: Insulin-like growth factor-binding protein 1 (IGFBP1), IGFBP1 (gene 3484); test: LTEA_HepaRG_IGFBP1: Life Technologies and Expression Analysis (LTEA) Assay for Insulin-like growth factor-binding protein 1 (IGFBP1) using HepaRG (AID 2283508)
Outline: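 HepaRG, 48 h, 8 conc. (max 100 uM, half-log), duplicates, 0.5% DMSO. Readout: TaqMan qRT-PCR, ACTB/GAPDH/POLR2A normalisation. Fit: bidirectional vs DMSO.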

[12] = read-out: Interleukin 6 (IL6), IL6 (gene 3569); test: LTEA_HepaRG_IL6: Life Technologies and Expression Analysis (LTEA) Assay for Interleukin 6 (IL6) using HepaRG (AID 2283509)
Outline: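 HepaRG, ~100,000 cells/well, 48 h pre-culture; serum-free induction medium; cmpd 8-pt half-log from 100 uM, 0.5% DMSO, duplicate, 48 h. Lysis in RLT, TaqMan qRT-PCR; gain or loss vs DMSO.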

[13] = read-out: Interleukin 6 Receptor (IL6R), IL6R (gene 3570); test: LTEA_HepaRG_IL6R: Life Technologies and Expression Analysis (LTEA) Assay for Interleukin 6 Receptor (IL6R) using HepaRG (AID 2283510)
Outline: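 Concentration-response in human liver HepaRG cells: eight concentrations from 100 uM downward by half-logs, 48 h exposure, 0.5% DMSO vehicle. IL6R mRNA change measured by qRT-PCR and fitted in both directions relative to vehicle.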

[14] = read-out: Potassium channel subfamily K member 1 (KCNK1), KCNK1 (gene 3775); test: LTEA_HepaRG_KCNK1: Life Technologies and Expression Analysis (LTEA) Assay for Potassium channel subfamily K member 1 (KCNK1) using HepaRG (AID 2283511)
Outline: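 Gain or loss of KCNK1 mRNA is the read-out, quantified by qRT-PCR against three housekeeping genes after 48 h chemical treatment of human HepaRG liver cells. Concentrations ran from 100 uM downward in half-log steps, vehicle 0.5% DMSO.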

[15] = read-out: Keratin 19 (KRT19), KRT19 (gene 3880); test: LTEA_HepaRG_KRT19: Life Technologies and Expression Analysis (LTEA) Assay for Keratin 19 (KRT19) using HepaRG (AID 2283512)
Outline: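 Readout is qRT-PCR of KRT19 mRNA, normalized to ACTB, GAPDH and POLR2A, from HepaRG cells treated 48 h with eight-point half-log dilutions topping at 100 uM. Activity in either direction is scored relative to 0.5% DMSO vehicle.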

[16] = read-out: JUN Transcription Factor, JUN (gene 3725); test: LTEA_HepaRG_JUN: Life Technologies and Expression Analysis (LTEA) Assay for JUN Transcription Factor using HepaRG (AID 2283513)
Outline: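 Human HepaRG liver cells receive test chemicals in 0.5% DMSO for 48 h across an eight-point range topping at 100 uM. Expression changes in JUN are scored in both directions against the DMSO vehicle.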

[17] = read-out: Lipoprotein lipase (LPL), LPL (gene 4023); test: LTEA_HepaRG_LPL: Life Technologies and Expression Analysis (LTEA) Assay for Lipoprotein lipase (LPL) using HepaRG (AID 2283515)
Outline: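 Read-out is LPL transcript level by qRT-PCR, normalized to three housekeeping genes and fitted bidirectionally against the DMSO control. Human HepaRG cells received chemicals for 48 h at up to 100 uM.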

[18] = read-out: MicroRNA 122 (MIR122), gene 406906; test: LTEA_HepaRG_MIR122: Life Technologies and Expression Analysis (LTEA) Assay for MicroRNA 122 (MIR122) using HepaRG (AID 2283516); further: the transcript read is the microRNA miR-122
Outline: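 HepaRG, 48 h exposure, 8-pt half-log from 100 uM, 0.5% DMSO; TaqMan qRT-PCR; bidirectional fit vs DMSO.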

[19] = read-out: matrix metalloproteinase-10 (MMP10), MMP10 (gene 4319); test: LTEA_HepaRG_MMP10: Life Technologies and Expression Analysis (LTEA) Assay for matrix metalloproteinase-10 (MMP10) using HepaRG (AID 2283517)
Outline: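 Gain or loss of MMP10 mRNA is fitted relative to the 0.5% DMSO vehicle. The human hepatic line HepaRG receives a 48-hour serum-free exposure, in duplicate, with a maximum concentration of 100 uM.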

[20] = read-out: MYC, MYC (gene 4609); test: LTEA_HepaRG_MYC: Life Technologies and Expression Analysis (LTEA) Assay for MYC using HepaRG (AID 2283518)
Outline: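 Expression changes were scored by TaqMan qRT-PCR with ACTB, GAPDH and POLR2A normalization. Cultures in serum-free induction medium received duplicate 8-point concentration series, highest 100 uM, for 48 h; DMSO (0.5%) served as baseline.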

Measured: AC50

Sequence of Hypoxia-inducible factor 1-alpha (Homo sapiens) (Q16665 whole entry, looked up): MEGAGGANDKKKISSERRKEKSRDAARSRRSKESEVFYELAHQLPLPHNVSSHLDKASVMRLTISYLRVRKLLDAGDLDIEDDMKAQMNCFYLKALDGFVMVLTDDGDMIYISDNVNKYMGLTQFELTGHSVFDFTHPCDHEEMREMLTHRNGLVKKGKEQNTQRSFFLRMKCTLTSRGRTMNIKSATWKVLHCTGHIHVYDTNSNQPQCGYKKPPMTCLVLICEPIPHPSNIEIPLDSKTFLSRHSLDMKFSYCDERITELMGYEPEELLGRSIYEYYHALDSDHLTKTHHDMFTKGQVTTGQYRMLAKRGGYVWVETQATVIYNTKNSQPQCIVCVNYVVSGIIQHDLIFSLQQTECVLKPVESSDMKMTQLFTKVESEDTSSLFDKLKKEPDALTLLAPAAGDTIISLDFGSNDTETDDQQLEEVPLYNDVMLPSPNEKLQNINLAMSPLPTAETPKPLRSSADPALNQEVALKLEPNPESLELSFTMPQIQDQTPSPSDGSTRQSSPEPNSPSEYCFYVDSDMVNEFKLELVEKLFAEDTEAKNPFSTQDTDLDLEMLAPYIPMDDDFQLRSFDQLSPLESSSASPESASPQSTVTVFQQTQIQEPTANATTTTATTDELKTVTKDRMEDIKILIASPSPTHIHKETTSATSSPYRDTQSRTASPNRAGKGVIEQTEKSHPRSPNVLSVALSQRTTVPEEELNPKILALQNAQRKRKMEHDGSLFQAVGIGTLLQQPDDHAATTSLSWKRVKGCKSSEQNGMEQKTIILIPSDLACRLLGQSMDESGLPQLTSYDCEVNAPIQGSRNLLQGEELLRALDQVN

CCCCc1oc2ccccc2c1C(=O)c1cc(I)c(OCCN(CC)CC)c(I)c1
active: [1] 67.4 µM | [2] 55.1 µM | [3] 61.8 µM | [4] 37.8 µM | [5] 60 µM | [6] 64.5 µM | [7] 61.6 µM | [9] 46.2 µM | [10] 59.5 µM | [11] 54 µM | [12] 61.9 µM | [14] 55.5 µM | [15] 37.8 µM | [16] 66.1 µM | [17] 47.6 µM | [18] 70.4 µM | [19] 54.7 µM | [20] 68.7 µM
inactive: [8] | [13]

CC(=O)Nc1ccc(O)cc1
not listed: [6] | [8]
inactive: all other assays above

CCCCC(CC)C(=O)O (centres undefined)
inactive: all assays above

CN(C)CCOC(c1ccccc1)c1ccccc1
active: [17] 50 µM
not listed: [6]
inactive: all other assays above

CS(=O)(=O)c1ccc([C@@H](CC2CCCC2)C(=O)Nc2cnccn2)cc1Cl
active: [3] 50 µM | [7] 74.3 µM | [9] 32.8 µM | [10] 73.7 µM | [11] 75.2 µM | [18] 80.8 µM | [19] 79.5 µM | [20] 62.7 µM
not listed: [8]
inactive: all other assays above

O=C(c1ccccc1)c1ccccc1
inactive: all assays above

CN(Cc1cnc2nc(N)nc(N)c2n1)c1ccc(C(=O)N[C@@H](CCC(=O)O)C(=O)O)cc1
not listed: [5] | [6]
inactive: all other assays above

CCCCC=O
inactive: all assays above
